Laboratory results: PubChem BioAssay (EPA / NIEHS)
Calls of active or inactive are those of the source. The calls were made as follows: active = hit-call score of the fitted dose curve at least 0.9, where 1 is the maximum; inactive = score below 0.9.

Key:
Details in all cases: mRNA level, 48 h; actives raise or lower the signal
[1] = read-out: Nuclear factor NF-kappa-B p105 subunit (Homo sapiens) (UniProt P19838); experiment: LTEA_HepaRG_NFKB1: Life Technologies and Expression Analysis (LTEA) Assay for Nuclear Factor Kappa B Subunit 1 (NFKB1) using HepaRG (AID 2283521)
Procedure, shortened: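 Human HepaRG cells receive eight half-log concentrations, highest 100 uM, for 48 h. NFKB1 expression is then quantified by qRT-PCR and analysed for up- or down-regulation relative to 0.5% DMSO vehicle.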

[2] = read-out: Phosphatase and tensin (PTEN), PTEN (gene 5728); experiment: LTEA_HepaRG_PTEN: Life Technologies and Expression Analysis (LTEA) Assay for Phosphatase and tensin (PTEN) using HepaRG (AID 2283523)
Procedure, shortened: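 Expression of PTEN is quantified in the human liver line HepaRG following two days of dosing (top concentration 100 uM, half-log dilutions, 0.5% DMSO). Values derive from bidirectional curve fitting relative to DMSO controls.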

[3] = read-out: solute carrier (SLC22A1), SLC22A1 (gene 6580); experiment: LTEA_HepaRG_SLC22A1: Life Technologies and Expression Analysis (LTEA) Assay for solute carrier (SLC22A1) using HepaRG (AID 2283524);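 as to AC50: differentiated human HepaRG liver cells in serum-free induction medium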
Procedure, shortened: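 Transcript induction or suppression of SLC22A1 in human HepaRG cultures is scored after 48 h chemical treatment, with DMSO (0.5%) as baseline for bidirectional fitting. Concentrations span eight half-log points topping at 100 uM.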

[4] = read-out: Pyruvate Dehydrogenase Kinase 4 (PDK4), PDK4 (gene 5166); experiment: LTEA_HepaRG_PDK4: Life Technologies and Expression Analysis (LTEA) Assay for Pyruvate Dehydrogenase Kinase 4 (PDK4) using HepaRG (AID 2283525)
Procedure, shortened: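 Eight-point, half-log concentration series (max 100 uM, 0.5% DMSO) applied to differentiated HepaRG cells for 48 h in duplicate. Endpoint: PDK4 mRNA induction or repression by qRT-PCR against DMSO baseline.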

[5] = read-out: NAD(P)H dehydrogenase [quinone] 1 (NQO1), NQO1 (gene 1728); experiment: LTEA_HepaRG_NQO1: Life Technologies and Expression Analysis (LTEA) Assay for NAD(P)H dehydrogenase [quinone] 1 (NQO1) using HepaRG (AID 2283526)
Procedure, shortened: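 qRT-PCR read-out (Fluidigm TaqMan), normalized to three housekeeping genes, after 48 h chemical exposure of HepaRG cells. Concentrations: eight points, top 100 uM, half-log steps, 0.5% DMSO vehicle. Gain or loss of signal fitted relative to DMSO.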

[6] = read-out: Nuclear factor erythroid 2-related factor 2 (Homo sapiens) (UniProt Q16236); experiment: LTEA_HepaRG_NFE2L2: Life Technologies and Expression Analysis (LTEA) Assay for Nuclear factor erythroid 2-related factor 2 (NFE2L2) Transcription Factor using HepaRG (AID 2283527)
Procedure, shortened: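 Human liver HepaRG line treated in duplicate for 48 h with an eight-point series topping at 100 uM. Gene expression of NFE2L2 by qRT-PCR, bidirectionally fitted against the vehicle control.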

[7] = read-out: succinate dehydrogenase complex iron sulfur subunit B (SDHB), SDHB (gene 6390); experiment: LTEA_HepaRG_SDHB: Life Technologies and Expression Analysis (LTEA) Assay for succinate dehydrogenase complex iron sulfur subunit B (SDHB) using HepaRG (AID 2283528)
Procedure, shortened: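 A human HepaRG culture in serum-free induction medium received test chemicals for 48 h over an eight-point range capped at 100 uM. SDHB expression change was quantified by qRT-PCR.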

[8] = read-out: Signal transducer and activator of transcription 3 (Homo sapiens) (UniProt P40763); experiment: LTEA_HepaRG_STAT3: Life Technologies and Expression Analysis (LTEA) Assay for Signal transducer and activator of transcription (STAT3) using HepaRG (AID 2283529)
Procedure, shortened: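 In this transcriptional endpoint, HepaRG cultures receive test chemicals at up to 100 uM for 48 h, tested in duplicate. STAT3 mRNA is normalized to ACTB, GAPDH and POLR2A.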

[9] = read-out: solute carrier (SLCO1B1), SLCO1B1 (gene 10599); experiment: LTEA_HepaRG_SLCO1B1: Life Technologies and Expression Analysis (LTEA) Assay for solute carrier (SLCO1B1) using HepaRG (AID 2283530)
Procedure, shortened: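 SLCO1B1 transcript levels were quantified by TaqMan qRT-PCR using three housekeeping genes for normalization. This followed 48 h chemical exposure (100 uM top, half-log, 8 points, 0.5% DMSO) of HepaRG liver cells, with gain or loss fitted relative to DMSO.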

[10] = read-out: sulfotransferase 2A1 (SULT2A1), SULT2A1 (gene 6822); experiment: LTEA_HepaRG_SULT2A1: Life Technologies and Expression Analysis (LTEA) Assay for sulfotransferase 2A1 (SULT2A1) using HepaRG (AID 2283531)
Procedure, shortened: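 Expression change of SULT2A1, by qRT-PCR with three housekeeping-gene normalization, was scored bidirectionally versus DMSO. Cells: differentiated HepaRG, dosed in duplicate for 48 h across 8 points, highest 100 µM, half-log dilution, 0.5% DMSO.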

[11] = read-out: Transforming Growth Factor (TGFA), TGFA (gene 7039); experiment: LTEA_HepaRG_TGFA: Life Technologies and Expression Analysis (LTEA) Assay for Transforming Growth Factor (TGFA) using HepaRG (AID 2283532)
Procedure, shortened: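 Gene expression of TGFA was quantified by qRT-PCR after human HepaRG cells were treated for 48 h with test chemicals (eight concentrations, highest 100 uM, 0.5% DMSO). Activity in either direction was fitted relative to DMSO.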

[12] = read-out: Transforming Growth Factor (TGFB1), TGFB1 (gene 7040); experiment: LTEA_HepaRG_TGFB1: Life Technologies and Expression Analysis (LTEA) Assay for Transforming Growth Factor (TGFB1) Transporter using HepaRG (AID 2283533)
Procedure, shortened: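 TGFB1 transcript measured by qRT-PCR with normalisation to three housekeeping genes (ACTB, GAPDH, POLR2A); human HepaRG line treated in duplicate for 48 hr with an 8-point series topping at 100 uM, 0.5% DMSO vehicle, bidirectionally fitted.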

TIMP1, TIMP1 (gene 7076) = experiment: LTEA_HepaRG_TIMP1: Life Technologies and Expression Analysis (LTEA) Assay for TIMP1 using HepaRG (AID 2283534)
Procedure, shortened: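 Bidirectional change in TIMP1 transcript versus 0.5% DMSO, measured by TaqMan qRT-PCR with three housekeeping genes for normalization. HepaRG human liver cells dosed 48 h in duplicate, top concentration 100 uM with half-log dilutions.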

[13] = read-out: Tumor necrosis factor receptor 1 (TNFRSF1A), TNFRSF1A (gene 7132); experiment: LTEA_HepaRG_TNFRSF1A: Life Technologies and Expression Analysis (LTEA) Assay for Tumor necrosis factor receptor 1 (TNFRSF1A) using HepaRG (AID 2283535)
Procedure, shortened: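 mRNA measured by qRT-PCR (TaqMan, Fluidigm arrays) against ACTB/GAPDH/POLR2A housekeepers after 48 h chemical exposure of HepaRG cells. Top concentration 100 uM, half-log 8-point series, duplicates; vehicle 0.5% DMSO, both fit directions.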

[14] = read-out: Thyroid Hormone Responsive (THRSP), THRSP (gene 7069); experiment: LTEA_HepaRG_THRSP: Life Technologies and Expression Analysis (LTEA) Assay for Thyroid Hormone Responsive (THRSP) using HepaRG (AID 2283536)
Procedure, shortened: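 Cell model: human HepaRG, approx. 100,000 cells/well, 0.5% DMSO vehicle. Exposure lasts 48 h; phenobarbital 1 mM serves as induction positive control. Gene expression is measured by qRT-PCR against three endogenous control genes.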

[15] = read-out: Cellular tumor antigen p53 (Homo sapiens) (UniProt P04637); experiment: LTEA_HepaRG_TP53: Life Technologies and Expression Analysis (LTEA) Assay for Tumor Protein P53 (TP53) using HepaRG (AID 2283537)
Procedure, shortened: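 Gain or loss of TP53 mRNA signal is scored relative to 0.5% DMSO after 48 h chemical treatment of HepaRG liver cells, tested in duplicate at eight half-log concentrations up to 100 uM.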

[16] = read-out: UDP glucuronosyltransferase (UGT1A6), UGT1A6 (gene 54578); experiment: LTEA_HepaRG_UGT1A6: Life Technologies and Expression Analysis (LTEA) Assay for UDP glucuronosyltransferase (UGT1A6) using HepaRG (AID 2283539)
Procedure, shortened: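 Expression was quantified by TaqMan qRT-PCR on Fluidigm arrays with ACTB/GAPDH/POLR2A normalization and bidirectional fitting against 0.5% DMSO. HepaRG cells (~100,000/well) were treated in duplicate for 48 h at eight half-log concentrations up to 100 uM in serum-free induction medium.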

[17] = read-out: UDP glucuronosyltransferase (UGT1A1), UGT1A1 (gene 54658); experiment: LTEA_HepaRG_UGT1A1: Life Technologies and Expression Analysis (LTEA) Assay for UDP glucuronosyltransferase (UGT1A1) using HepaRG (AID 2283538)
Procedure, shortened: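 HepaRG, 48 h chemical exposure (top 100 uM, half-log 8-pt, 0.5% DMSO vehicle), duplicate wells; qRT-PCR (TaqMan, Fluidigm array) for UGT1A1 mRNA, housekeeping-normalized; bidirectional curve fit vs DMSO baseline.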

[18] = read-out: X-box binding protein 1 (XBP1), XBP1 (gene 7494); experiment: LTEA_HepaRG_XBP1: Life Technologies and Expression Analysis (LTEA) Assay for X-box binding protein 1 (XBP1) using HepaRG (AID 2283540)
Procedure, shortened: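 XBP1 transcript by qRT-PCR (housekeeping-normalized: ACTB, GAPDH, POLR2A) after 48 h chemical treatment of HepaRG cells, 8-point half-log series topping at 100 uM, vehicle 0.5% DMSO. Gain and loss of signal fitted relative to DMSO.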

[19] = read-out: Protein phosphatase 2A (PPP2R4), PTPA (gene 5524); experiment: LTEA_HepaRG_PPP2R4: Life Technologies and Expression Analysis (LTEA) Assay for Protein phosphatase 2A (PPP2R4) using HepaRG (AID 2283522)
Procedure, shortened: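 HepaRG, 48 h exposure, 8-pt half-log series from 100 uM, 0.5% DMSO vehicle, duplicates. Readout: PPP2R4 mRNA, Fluidigm qRT-PCR, housekeeping-normalized. Bidirectional curve fit vs DMSO baseline.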

Measured: AC50

Chain of Nuclear factor NF-kappa-B p105 subunit (Homo sapiens) (P19838 whole entry, looked up): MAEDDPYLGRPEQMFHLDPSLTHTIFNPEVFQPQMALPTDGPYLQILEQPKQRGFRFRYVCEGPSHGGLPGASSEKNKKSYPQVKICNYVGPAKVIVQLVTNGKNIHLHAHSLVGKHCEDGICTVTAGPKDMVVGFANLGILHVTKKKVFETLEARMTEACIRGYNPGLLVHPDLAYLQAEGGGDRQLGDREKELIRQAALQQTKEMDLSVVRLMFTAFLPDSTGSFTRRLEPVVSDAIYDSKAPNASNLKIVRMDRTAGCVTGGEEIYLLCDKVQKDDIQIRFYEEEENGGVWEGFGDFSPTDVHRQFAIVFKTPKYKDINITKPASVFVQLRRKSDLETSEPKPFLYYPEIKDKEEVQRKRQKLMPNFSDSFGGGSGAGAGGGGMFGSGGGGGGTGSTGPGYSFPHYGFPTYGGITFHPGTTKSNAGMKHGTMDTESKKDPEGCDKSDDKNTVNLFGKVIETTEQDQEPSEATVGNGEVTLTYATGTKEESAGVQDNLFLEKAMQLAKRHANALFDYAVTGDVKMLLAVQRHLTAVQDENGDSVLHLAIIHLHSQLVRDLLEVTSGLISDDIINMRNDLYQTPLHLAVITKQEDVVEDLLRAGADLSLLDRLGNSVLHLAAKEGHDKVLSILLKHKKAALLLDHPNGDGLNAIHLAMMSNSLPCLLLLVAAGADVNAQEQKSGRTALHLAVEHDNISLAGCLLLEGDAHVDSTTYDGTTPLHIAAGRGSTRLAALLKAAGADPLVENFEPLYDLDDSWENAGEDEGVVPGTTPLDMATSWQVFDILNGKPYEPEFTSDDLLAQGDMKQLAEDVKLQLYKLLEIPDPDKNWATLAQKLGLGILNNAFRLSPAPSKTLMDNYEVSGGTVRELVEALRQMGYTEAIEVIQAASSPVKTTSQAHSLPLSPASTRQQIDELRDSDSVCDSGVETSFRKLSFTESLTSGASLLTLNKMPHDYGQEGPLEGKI
Chain of Signal transducer and activator of transcription 3 (Homo sapiens) (P40763 whole entry, looked up): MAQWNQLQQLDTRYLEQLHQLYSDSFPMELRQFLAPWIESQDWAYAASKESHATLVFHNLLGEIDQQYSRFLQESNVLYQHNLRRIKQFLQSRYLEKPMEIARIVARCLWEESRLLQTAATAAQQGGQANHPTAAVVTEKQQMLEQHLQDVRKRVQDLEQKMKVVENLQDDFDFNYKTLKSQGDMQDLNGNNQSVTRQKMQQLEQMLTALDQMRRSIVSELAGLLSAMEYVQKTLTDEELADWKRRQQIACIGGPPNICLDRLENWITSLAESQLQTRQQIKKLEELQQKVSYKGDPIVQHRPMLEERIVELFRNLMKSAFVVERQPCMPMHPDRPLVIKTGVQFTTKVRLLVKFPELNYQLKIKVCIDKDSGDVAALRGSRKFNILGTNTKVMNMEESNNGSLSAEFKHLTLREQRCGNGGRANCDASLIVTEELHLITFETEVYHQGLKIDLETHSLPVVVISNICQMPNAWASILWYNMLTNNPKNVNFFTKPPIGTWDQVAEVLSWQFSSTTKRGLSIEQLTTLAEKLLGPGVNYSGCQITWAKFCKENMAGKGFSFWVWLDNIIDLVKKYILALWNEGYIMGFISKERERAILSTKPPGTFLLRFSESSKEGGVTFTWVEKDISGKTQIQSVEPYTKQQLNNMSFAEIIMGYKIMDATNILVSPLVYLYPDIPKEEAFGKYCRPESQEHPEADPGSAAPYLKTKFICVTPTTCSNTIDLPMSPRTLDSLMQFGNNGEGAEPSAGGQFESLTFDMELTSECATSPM
Chain of Nuclear factor erythroid 2-related factor 2 (Homo sapiens) (Q16236 whole entry, looked up): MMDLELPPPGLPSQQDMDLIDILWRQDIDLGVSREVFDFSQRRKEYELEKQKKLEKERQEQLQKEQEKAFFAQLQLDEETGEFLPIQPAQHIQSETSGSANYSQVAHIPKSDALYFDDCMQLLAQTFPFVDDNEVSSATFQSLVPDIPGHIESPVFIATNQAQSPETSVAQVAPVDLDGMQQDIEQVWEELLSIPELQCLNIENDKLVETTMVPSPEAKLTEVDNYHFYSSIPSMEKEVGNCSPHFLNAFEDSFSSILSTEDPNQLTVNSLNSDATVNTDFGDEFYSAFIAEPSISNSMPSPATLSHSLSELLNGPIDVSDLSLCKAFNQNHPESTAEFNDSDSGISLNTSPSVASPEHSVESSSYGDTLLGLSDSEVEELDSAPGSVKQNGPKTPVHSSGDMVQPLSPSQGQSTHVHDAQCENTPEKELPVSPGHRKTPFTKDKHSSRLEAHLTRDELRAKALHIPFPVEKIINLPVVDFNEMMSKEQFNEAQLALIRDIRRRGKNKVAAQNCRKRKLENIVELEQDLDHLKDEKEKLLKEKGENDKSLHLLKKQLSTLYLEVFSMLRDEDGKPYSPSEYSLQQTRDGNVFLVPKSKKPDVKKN
Chain of Cellular tumor antigen p53 (Homo sapiens) (P04637 whole entry, looked up): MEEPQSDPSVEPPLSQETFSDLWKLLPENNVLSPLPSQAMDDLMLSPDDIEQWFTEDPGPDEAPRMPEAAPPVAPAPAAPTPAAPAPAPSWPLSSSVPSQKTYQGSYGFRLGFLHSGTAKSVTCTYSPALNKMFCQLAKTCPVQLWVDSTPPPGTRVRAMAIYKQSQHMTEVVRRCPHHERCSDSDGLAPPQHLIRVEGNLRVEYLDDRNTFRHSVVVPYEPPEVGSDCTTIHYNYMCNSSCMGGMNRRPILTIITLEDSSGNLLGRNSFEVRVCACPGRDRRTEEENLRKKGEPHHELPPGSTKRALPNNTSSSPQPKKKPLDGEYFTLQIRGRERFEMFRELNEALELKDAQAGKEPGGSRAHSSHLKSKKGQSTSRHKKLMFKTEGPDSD

CC1(C)C(=O)NC(=O)N1CO
not listed: [17] | [18] | [19]
inactive: all other assays above

Cc1cc(SC2=C(O)C[C@@](CCc3ccc(N)cc3)(C(C)C)OC2=O)c(C(C)(C)C)cc1CO
active: [3] 7.05 µM | [4] 13.5 µM | [10] 9.92 µM | [17] 1.38 µM
not listed: [19]
inactive: all other assays above

CC1=C(C)S(=O)(=O)CCS1(=O)=O
active: [3] 82.1 µM | [4] 62 µM | [6] 65.7 µM | [9] 88.2 µM | [11] 50 µM | [14] 80 µM | [15] 50 µM | [16] 0.282 µM | [18] 91 µM
not listed: [10] | [19]
inactive: all other assays above

CSc1ccc(Oc2ccc(S(N)(=O)=O)cc2CN(C)C)cc1C
not listed: [15] | [19]
inactive: all other assays above

COC(=O)CCCC(=O)OC
not listed: [3] | [10]
inactive: all other assays above

OCC(O)CO
active: [1] 1.06 µM
not listed: [18] | [19]
inactive: all other assays above

CC(C)COC(=O)CCCCC(=O)OCC(C)C
not listed: [10] | [15] | [18] | [19]
inactive: all other assays above

O=C1OC(c2ccc(O)cc2)(c2ccc(O)cc2)c2ccccc21
active: [3] 78 µM | [4] 50 µM | [9] 73.2 µM | [14] 80.3 µM | [16] 72.6 µM
not listed: [10] | [17] | [19]
inactive: all other assays above

OCC(CO)n1cnc(-c2ccc(F)cc2)c1-c1ccnc(Oc2ccccc2)n1
active: [6] 33.8 µM | [17] 24.9 µM
not listed: [10] | [18] | [19]
inactive: all other assays above

O=C(O)c1[nH]n(-c2ccc(S(=O)(=O)O)cc2)c(=O)c1N=Nc1ccc(S(=O)(=O)O)cc1
not listed: [18] | [19]
inactive: all other assays above

NC=O
not listed: [15] | [19]
inactive: all other assays above

NCCOCCOCCN
not listed: [18] | [19]
inactive: all other assays above

N[C@@H](Cc1c[nH]c2ccccc12)C(=O)O
not listed: [15] | [19]
inactive: all other assays above

CC(=O)OC1CC(C)OC(C)O1 (stereo not drawn)
not listed: [15] | [17] | [19]
inactive: all other assays above

CCN(CC)CCOc1ccc(C(=C(Cl)c2ccccc2)c2ccccc2)cc1
inactive: [5] | TIMP1, TIMP1 (gene 7076) | [13] | [14]
active: [1] 77.1 µM | [2] 78.5 µM | [3] 17.1 µM | [4] 42 µM | [6] 77.7 µM | [7] 78.1 µM | [8] 78.6 µM | [9] 13.3 µM | [10] 79.3 µM | [11] 42 µM | [12] 42 µM | [16] 56.6 µM
